This is a sample that favours compounds with a hit; in the whole collection about 10% have one here.
SW480 rerep: DNA re-replication induction in SW480 cells | Potency, µM (series often up to 46.1 µM), most hits filed as activators | SW480 DNA re-replication, Hoechst DNA content imaging, 48 h | AID 624297 | 340,000 tested, 1.8% active; further: nearly all actives have a fitted effect of over 55% in size
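Readout is total intensity of Hoechst-stained nuclei, excited at 405 nm and collected at 500-530 nm. Compound treatment lasted 48 hr at 37 C in 5% CO2 before staining.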
VP16 counter: counter-screen for ROR gamma inhibitors: Gal4-VP16 reporter. Drosophila S2 Gal4-VP16 UAS-luciferase, luminescence, 20 h. Potency, µM (highest dose often 53.6 µM), actives largely listed as inhibitors. 310,000 tested, 3.5% active;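 further: Gal4-VP16 expression switched on by copper sulfate through the metallothionein promoter; nearly all actives have a fitted effect of over 50% in size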
RORg inh: ROR gamma (mouse) transcription inhibition | P51450 | Drosophila S2 Gal4-RORgamma UAS-luciferase reporter, 20 h | Potency, µM (titrated, usually from 53.6 µM), most hits filed as inhibitors | 310,000 tested, 5.4% active | AID 2551; further: nearly all actives have a fitted effect of over 60% in size
Target sequence (P51450 whole entry, looked up, the tested form may be a part): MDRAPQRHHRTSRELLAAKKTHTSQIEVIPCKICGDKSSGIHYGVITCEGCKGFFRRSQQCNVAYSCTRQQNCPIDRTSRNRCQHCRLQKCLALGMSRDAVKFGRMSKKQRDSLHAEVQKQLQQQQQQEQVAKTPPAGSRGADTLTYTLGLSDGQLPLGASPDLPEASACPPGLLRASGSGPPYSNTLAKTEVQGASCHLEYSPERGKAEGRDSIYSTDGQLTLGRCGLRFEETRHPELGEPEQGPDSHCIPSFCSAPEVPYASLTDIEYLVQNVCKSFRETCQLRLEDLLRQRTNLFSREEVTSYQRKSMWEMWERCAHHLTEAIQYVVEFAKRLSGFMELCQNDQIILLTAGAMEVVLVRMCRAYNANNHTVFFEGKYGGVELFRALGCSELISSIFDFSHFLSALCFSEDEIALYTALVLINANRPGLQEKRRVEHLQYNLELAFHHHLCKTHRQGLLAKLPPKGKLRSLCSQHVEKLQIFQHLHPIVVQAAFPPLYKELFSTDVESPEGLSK
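Luciferase reporter read in Schneider cells carrying Gal4-RORγ (mouse) and UAS-Photinus luciferase; cells given compound 1 h before 700 uM copper sulfate induction, then incubated 20 h at ambient temperature.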
KB-3-1 cytotox: KB-3-1 parental cell cytotoxicity; KB-3-1 viability, CellTiter-Glo ATP luminescence, 72 h; Potency, µM (titrated, usually from 46.1 µM), most hits filed as cytotoxic; 400,000 tested, 1.4% active; AID 1347075; further: nearly all actives have a fitted effect of over 60% in size
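Viability of parental KB-3-1 cells, measured by CellTiter-Glo luminescence, followed a 72 h incubation at 37 °C with pinned compounds in phenol-red-free DMEM containing 10% FBS.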
KB-V1 MDR tox: kills drug-selected multidrug resistant KB-V1 cells; KB-V1 MDR cells viability, CellTiter-Glo, 72 h; Potency, µM (highest dose often 46.1 µM), usual class: cytotoxic; 400,000 tested, 3.4% active; AID 1347076; further: nearly all actives have a fitted effect of over 60% in size
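Cytotoxicity toward P-gp-expressing KB-V1 cells was determined as loss of CellTiter-Glo luminescence after 72 h at 37 degrees C. Compounds were tested in quantitative HTS format across a concentration range, with curves fitted to normalized data.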
MCF10A rerep: DNA re-replication induction in MCF 10a cells | AID 624296 | Potency, µM (top dose mostly 46.1 µM), hits mostly activators | 350,000 tested, 2.9% active | MCF 10A DNA re-replication, Hoechst nuclear intensity, 48 h; further: nearly all actives have a fitted effect of over 50% in size
Large screens that a line does not name were inactive. The call rests on the fitted dose curve; in most records, active means well fitted curve in the direction sought with a large enough effect; inconclusive means small, poorly fitted or top-dose-only effect, or another doubt; inactive means no such curve, though single readings can be large; an effect the other way counts as inactive or inconclusive.

Nc1nc2ccccc2n1CCOc1ccc(Cl)cc1	RORg inh inconclusive, MCF10A rerep inconclusive
OCC1OC(n2cnc3c(NO)ncnc32)C(O)C1O (configuration not stated)	KB-3-1 cytotox inconclusive (no result: SW480 rerep, VP16 counter, RORg inh, MCF10A rerep)
CCn1c(-c2cc(-c3ccccc3OC)nc3ccccc23)n[nH]c1=S	SW480 rerep inconclusive, RORg inh 7.9µM, KB-V1 MDR tox inconclusive, MCF10A rerep inconclusive
CCn1c(C)nc2cc(C(=O)OC)ccc21	none
Cn1ncc2c(NNC(=O)c3ccc(Cl)c(Cl)c3)ncnc21	VP16 counter 1.1µM, RORg inh 0.32µM, KB-V1 MDR tox inconclusive, MCF10A rerep inconclusive
CCCC(C(=O)NC1CCCC1)N(C(=O)Cn1nnc(-c2ccc(C)o2)n1)C1CCCC1 (configuration not stated)	SW480 rerep inconclusive, KB-V1 MDR tox 4.1µM
CCc1ccc(NC(=S)NC(=O)c2c(-c3ccccc3Cl)noc2C)cc1	VP16 counter inconclusive, RORg inh 2.5µM
Cc1cc(Nc2ccc([N+](=O)[O-])cc2)c2ccccc2n1	VP16 counter inconclusive, RORg inh inconclusive, MCF10A rerep 2.6µM
O=C(O)Cc1c[nH]c2ccccc12	none (no result: VP16 counter, RORg inh)
COc1ccc(OCc2cc(/C=N\NC(=O)c3ccccc3)ccc2OC)cc1	SW480 rerep 14.6µM, VP16 counter inconclusive, RORg inh inconclusive, KB-3-1 cytotox 6.51µM, KB-V1 MDR tox inconclusive, MCF10A rerep 8.2µM
CSc1nc(-c2ccccc2)[nH]c(=S)c1C(C)=O	VP16 counter inconclusive, RORg inh 6.31µM
O=C(N/N=C/c1cccc(OCc2ccccc2)c1)c1ccc(Br)cc1	VP16 counter inconclusive, RORg inh inconclusive, KB-3-1 cytotox inconclusive
CCOC(=O)N1N=C(c2ccccc2)CC1(O)C(F)(F)F (configuration not stated)	none
c1ccc(-c2cc3c(N4CCOCC4)ncnc3s2)cc1	SW480 rerep inconclusive, KB-V1 MDR tox inconclusive, MCF10A rerep 13µM
COc1cc2c(cc1OC)CN(C(=O)/C=C/c1cccs1)CC2	SW480 rerep 13µM, KB-3-1 cytotox 3.7µM, KB-V1 MDR tox inconclusive, MCF10A rerep 4.1µM
CCCCCCCCN1C(=O)[C@H](CC(=O)NCCCOCCCC)C[C@@]2(C(=O)OC)CC(C)(C)CC=C12	KB-3-1 cytotox 18µM, KB-V1 MDR tox 23µM (no result: SW480 rerep, VP16 counter, RORg inh, MCF10A rerep)
O=C(O)[C@H]1C(=CCO)O[C@H]2CC(=O)N12	none (no result: KB-3-1 cytotox, KB-V1 MDR tox)
COC(=O)N1CCC2(CCCN(c3ccccn3)C2)CC1	none (no result: SW480 rerep, KB-3-1 cytotox, KB-V1 MDR tox, MCF10A rerep)
COc1ccc(C(=O)N2CCN(c3cccc(Cl)c3)CC2)c(OC)c1	SW480 rerep inconclusive, KB-3-1 cytotox 14.6µM, KB-V1 MDR tox inconclusive, MCF10A rerep 18.4µM
COc1cccc(CN(C)C(=O)CN2C(=O)NC3(CCCc4ccccc43)C2=O)c1 (configuration not stated)	KB-V1 MDR tox 21µM (no result: VP16 counter, RORg inh)
COc1ccc(CCNCC(O)COc2ccc(OC)cc2C(C)(C)C)cc1 (configuration not stated)	SW480 rerep 23µM, VP16 counter inconclusive, RORg inh inconclusive, MCF10A rerep inconclusive
O=C(c1cccs1)N1CCc2c([nH]c3ccccc23)C1c1ccccn1 (configuration not stated)	KB-3-1 cytotox inconclusive
CCOC(=O)c1ccccc1NC(=O)N1CCC(CN2CCCCC2)CC1	none (no result: SW480 rerep, VP16 counter, RORg inh, MCF10A rerep)
CCCCc1ccc(NC(=S)NCc2cccs2)cc1	VP16 counter inconclusive, RORg inh 2.24µM, MCF10A rerep inconclusive
COc1cc(OC)c2c(c1C(CCN1CCCC(C)C1)c1ccc(N(C)C)cc1)OC(=O)CC2c1ccc(N(C)C)cc1 (configuration not stated)	none (no result: SW480 rerep, KB-3-1 cytotox, KB-V1 MDR tox, MCF10A rerep)
CCc1cccc(CC)c1NC(=O)CSc1nc2ccc(N3C(=O)C4C5C=CC(C5)C4C3=O)cc2s1 (configuration not stated)	VP16 counter inconclusive, KB-3-1 cytotox inconclusive, KB-V1 MDR tox 2.6µM, MCF10A rerep inconclusive
Cn1cc(C(=O)NCc2ccccc2)c(=O)c2cc(S(=O)(=O)N3CCOCC3)ccc21	none (no result: SW480 rerep, VP16 counter, RORg inh, MCF10A rerep)
COc1ccc(S(=O)(=O)Nc2cccc(C(C)=O)c2)cc1Br	KB-V1 MDR tox inconclusive
O=C1c2c(Br)c(Br)c(Br)c(Br)c2C(=O)N1c1ccccn1	VP16 counter inconclusive, MCF10A rerep 0.65µM
O=C(c1cnc(N2CCN(c3ncccn3)CC2)c2ccccc12)N1CCN(c2ccccn2)CC1	RORg inh inconclusive, KB-V1 MDR tox 21µM, MCF10A rerep inconclusive
O=C(/C=C/c1ccccc1)NC(=S)Nc1cccnc1	RORg inh 7.1µM
C=CCNCc1cccn1-c1sc2c(c1C#N)CCCC2	none
COCCNC(=O)c1noc2c1CCc1cc(OC)ccc1-2	VP16 counter inconclusive
CCn1c(-c2ccco2)nc2ccccc21	none (no result: VP16 counter)
Cc1ccc(NC(=S)NNc2ccc([N+](=O)[O-])cc2S(=O)(=O)Nc2ccccc2C(=O)O)cc1C	MCF10A rerep inconclusive
CCCCCCSc1ccc([C@@H]2[C@H]3C(=O)N(C)C(=O)[C@H]3[C@]3(C(=O)OC)CCCCN23)cc1OC	MCF10A rerep 14.6µM (no result: VP16 counter, RORg inh)
Oc1ccc(O)c2c1C1c3ccccc3C2c2ccccc21	VP16 counter 20µM, RORg inh 7.9µM (no result: SW480 rerep, KB-3-1 cytotox, KB-V1 MDR tox, MCF10A rerep)
CCC(=O)NC(=S)Nc1ccc(NC(=O)c2ccco2)cc1	none
COc1ccc(N2CCN(C(=O)c3cnc(N4CCOCC4)c4ccccc34)CC2)cc1	none (no result: SW480 rerep, VP16 counter, RORg inh, MCF10A rerep)
Cc1ccccc1C(=O)Oc1cccc2c(O)cccc12	VP16 counter inconclusive
COc1ccc(CCC(=O)NCCS(=O)(=O)N2CCN(c3ccc(OC)cc3)CC2)cc1	none
CCCCc1ccc(NC(=S)N2CCN(C)CC2)cc1	VP16 counter inconclusive, RORg inh 11.2µM
Cn1c(/N=C/c2cccs2)nc2ccccc21	none
Cc1ccnc(NC(=S)N2CCN(C)CC2)c1	none (no result: SW480 rerep, VP16 counter, RORg inh, MCF10A rerep)
COc1ccc2c(c1)c1c(c(=O)n(Cc3ccccc3)c(=O)n1CC(=O)Nc1ccc(C)cc1C)n2C	none (no result: SW480 rerep, VP16 counter, RORg inh, MCF10A rerep)
COc1ccc(Br)cc1/C=C/C(=O)c1ccc(NC(C)=O)cc1	SW480 rerep 14.6µM, VP16 counter 10µM, RORg inh 5.01µM, KB-3-1 cytotox 4.11µM, KB-V1 MDR tox inconclusive, MCF10A rerep 6.51µM
COC(=O)[C@@H]1[C@H]2SC(C)(C)[C@H](C(=O)OC)N2C(=O)N1Cc1cc2ccccc2n1S(=O)(=O)c1ccccc1	none (no result: SW480 rerep, VP16 counter, RORg inh, MCF10A rerep)
Cc1noc(C)c1S(=O)(=O)NC(=O)C1(C)CCN1C(=O)Cc1ccc(Cl)cc1Cl (configuration not stated)	none (no result: SW480 rerep, VP16 counter, RORg inh, MCF10A rerep)
CC1CCCC(NC(=S)Nc2cccc(S(=O)(=O)N(C)C)c2)C1C (configuration not stated)	VP16 counter inconclusive, RORg inh 12.6µM
O=C(Nc1ccc(OC(F)(F)F)cc1)C1CCN(S(=O)(=O)c2cccs2)CC1	KB-3-1 cytotox 20.6µM (no result: SW480 rerep, VP16 counter, RORg inh, MCF10A rerep)
Cc1cc(C(F)(F)F)nn1-c1nc(-c2ccccc2)cc(C(F)(F)F)n1	none (no result: SW480 rerep, VP16 counter, RORg inh, MCF10A rerep)
Cc1cc(C)c2[nH]c(=O)c(C(c3nnnn3CC3CCCO3)N3CCC(C)CC3)cc2c1 (configuration not stated)	SW480 rerep inconclusive, KB-V1 MDR tox 4.6µM
